Compound activity as filed in PubChem.
The list is not random: actives were taken first. Their share in the collection is about 1.3%.
FID counter: compounds displacing fluorescent DNA intercalator, primary screen, artefact control for HCV NS3 helicase inhibitor project, biochemical, FID fluorescence; DNA fluorescent intercalator displacement; inhibition, % at 7.9 µM; hit rate 0.17% among 290,000; AID 1845, 2009; in the data active means inhibition above about 37%;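 further: 0% = vehicle and 100% = reference compound; higher means more ethidium bromide displaced from hairpin DNA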
RAD54 branch: inhibitors of human RAD54 branch migration, primary screen, biochemical, fluorescence, single point; DNA repair and recombination protein RAD54-like (Homo sapiens), Q92698; RAD54 Holliday junction branch migration, FAM/BHQ fluorescence; inhibition, % at 10.4 µM; hit rate 0.14% among 360,000; AID 602329, 2012;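 active means mean normalized replicate activity at least 40 and at least half of replicates scoring 40 or more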;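 further: 0% = median of neutral control wells and 100% = median of positive control wells; inhibitors cause a drop in the FAM fluorescence signal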
Target sequence (Q92698 whole entry, looked up): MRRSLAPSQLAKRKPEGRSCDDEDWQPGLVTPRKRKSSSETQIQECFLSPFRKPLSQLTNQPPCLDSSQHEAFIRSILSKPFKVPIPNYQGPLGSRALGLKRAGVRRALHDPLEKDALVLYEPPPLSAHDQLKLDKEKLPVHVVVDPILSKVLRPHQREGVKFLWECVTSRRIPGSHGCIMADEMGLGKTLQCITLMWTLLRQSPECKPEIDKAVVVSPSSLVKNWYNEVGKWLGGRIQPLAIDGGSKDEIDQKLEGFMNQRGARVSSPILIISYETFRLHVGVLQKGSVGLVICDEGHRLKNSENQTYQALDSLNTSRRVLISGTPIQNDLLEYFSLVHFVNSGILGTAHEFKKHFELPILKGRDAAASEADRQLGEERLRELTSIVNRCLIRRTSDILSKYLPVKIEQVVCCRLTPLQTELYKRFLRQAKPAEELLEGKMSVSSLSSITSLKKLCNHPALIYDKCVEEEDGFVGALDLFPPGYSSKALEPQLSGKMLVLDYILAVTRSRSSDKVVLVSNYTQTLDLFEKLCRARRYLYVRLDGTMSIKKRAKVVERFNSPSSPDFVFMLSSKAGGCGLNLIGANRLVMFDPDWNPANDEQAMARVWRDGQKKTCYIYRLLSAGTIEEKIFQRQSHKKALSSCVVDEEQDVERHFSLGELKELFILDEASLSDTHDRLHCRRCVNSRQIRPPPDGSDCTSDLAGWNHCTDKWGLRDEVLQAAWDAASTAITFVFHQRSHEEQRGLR
RAD52 inh: RAD52 DNA annealing inhibitors, primary screen, biochemical, FRET, single point, set 2 | DNA repair protein RAD52 homolog (Homo sapiens), P43351 | recombinant RAD52 DNA annealing, FRET fluorescence | inhibition, % at 18.7 µM | hit rate 0.46% among 360,000 | AID 651710, 2012;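 active means every replicate showing at least 50% inhibition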
UBC13 polyUb: UBC13 polyubiquitin chain formation inhibitors, primary screen, biochemical, TR-FRET, uHTS. hit rate 0.47% among 330,000. Ubiquitin-conjugating enzyme E2 N (Homo sapiens), P61088. inhibition, % at 20 µM. AID 485273, 2010; in the data active means inhibition above about 45%, passing the limit was not always enough
PREPL inh: PREPL enzyme inhibitors, primary screen, biochemical, fluorescence polarization; recombinant PREPL, fluorescence polarization activity-based probe; inhibition, % at 5.96 µM; hit rate 0.68% among 320,000; AID 2751, 2010;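 further: 0% = enzyme with DMSO and 100% = wells lacking enzyme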
MIN6 prolif: inducers of MIN6 beta-cell proliferation, primary screen, ATP luminescence, uHTS; MIN6 cells proliferation, ATPlite luminescence, 48 h; cells starved in 0.2% serum; 100% = growth in 10% serum; proliferation, % at 10 µM; hit rate 0.29% among 330,000; AID 2380, 2010;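 active means compounds whose signal lies at least 3.5 SD above the mean of all wells on their plate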;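 further: 0% = DMSO-treated cells in low-serum medium and 100% = 10% serum control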
PREPL inh cf: human PREPL enzyme inhibitors, confirmation, biochemical, fluorescence polarization. shares compounds with PREPL inh. recombinant PREPL, fluorescence polarization activity probe. inhibition, % at 5.96 µM. hit rate 67% among 2,000. AID 2803, 2010;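 further: 0% = protein with DMSO and 100% = wells lacking protein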
Starred values were filed as active, the others as inactive; i = inactive; . = no result shown. Unless noted, no stated cut-off is given here; in the data, active means inhibition above about 43%; inactive means the rest.

SMILES	FID counter	RAD54 branch	RAD52 inh	UBC13 polyUb	PREPL inh	MIN6 prolif	PREPL inh cf
CC1(OC(=O)C2CCCC2)C(=O)C=C2C=C(c3ccsc3)N(CC3CC3)C=C2C1=O (stereo not given)	.	3.9	-5.6	-35.7	43.3*	-4.7	7.4
CN(C)c1nc(-c2ccccn2)nnc1-c1ccccc1	-3.4	7.4	.	8.8	52.5*	-0.3	79.1*
CCc1nc(NCCCn2ccnc2)c2oc3ccccc3c2n1	7.7	-0.3	.	5.5	7.8	2.8	.
COC(=O)c1ccccc1-c1c2ccc(=N)cc-2oc2cc(N)ccc12	.	i	i	.	151.3*	-7.1	151.1*
C#CCNC(=O)C1=C[C@H](c2ccc(C#C)cc2)C[C@H](OCCCCO)O1	.	.	-31.6	.	.	.	.
Cc1c(-c2ccccc2)nc(N)c(C#N)c1-c1ccco1	-2.3	-2.0	.	1.4	9.3	0.2	.
COc1ccc(-[n+]2c(C)cc(/C=C3\Sc4ccccc4N3C)cc2C)cc1	2.7	.	-257.7	-73.5	69.7*	-6.1	69.5*
Nc1c(C(=O)NCc2ccc3c(c2)OCO3)c2nc3ccccc3nc2n1CCCN1CCOCC1	2.2	.	.	0.7	51.5*	-4.4	53.7*
CN(C)CCCNC(=S)N(CCCN(C)C)Cc1cc2cc3c(cc2[nH]c1=O)OCO3	16.9	29.0	39.9	.	8.6	.	.
Nc1nn(-c2ccccc2)c(N)c1N=Nc1ccc2c(c1)OCO2	-4.0	.	.	-32.7	59.5*	0.0	60.3*
CN1c2ccccc2Oc2nnc(N3CCN(Cc4ccccc4)CC3)cc21	-0.2	6.4	22.5	15.5	45.9*	-2.6	36.8
COc1ccc(CN(C)C[C@H]2Oc3c(NC(=O)NC4CCCCC4)cccc3C(=O)N([C@@H](C)CO)C[C@H]2C)cc1	.	-6.8	14.0	.	.	.	.
C[C@@H]1CN([C@@H](C)CO)C(=O)Cc2cc(NC(=O)Nc3ccc4c(c3)OCO4)ccc2O[C@H]1CN(C)Cc1ccc(-c2ccccc2)cc1	.	-9.8	12.9	.	.	.	.
CC1C=NC(S(=O)(=O)N2CC[C@@H]3[C@@H](CO)N(C)c4ccc(-c5ccccc5)cc4[C@@H]32)=N1 (stereo not given in full)	.	-0.7	-4.1	.	.	.	.
COc1ccc(C2=CCN3CCCCC3C2)c(-c2ccc(OC)c(OC)c2)c1 (stereo not given)	.	8.7	-0.1	21.6	47.0*	0.2	42.9
Oc1ccc(C2=Nn3c(nnc3-c3ccco3)SC2)cc1O	3.2	.	.	11.3	43.8*	2.5	32.4
C#CCOCCOCCOCCNc1nc(N2CCOCC2)nc(N2CCN(C(=O)[C@H](Cc3cc4ccccc4[nH]3)n3cc([C@@H](N)CC(C)C)nn3)CC2)n1	22.7	4.4	.	27.5	42.7	-1.9	.
O=S(=O)(c1ccc(Cl)c2ccccc12)N1CCCC1	-13.7	.	-9.2	-16.9	-13.6	-0.6	.
Nc1c(C(=O)NCc2ccco2)c2nc3ccccc3nc2n1CCc1ccc(F)cc1	-13.6	-1.7	.	-17.2	52.7*	-5.3	42.4
C[C@@H]1CCCCO[C@H](CN(C)C(=O)Nc2ccc(F)cc2)[C@@H](C)CN([C@@H](C)CO)C(=O)c2cc(NC(=O)NC3CCCCC3)ccc2O1	.	-0.1	-26.6	.	.	.	.
Fc1ccccc1Cc1noc(CN(Cc2ccccn2)CC2CCCO2)n1 (stereo not given)	-21.2	.	-13.0	-7.5	50.8*	-1.1	8.2
Cc1ccc(Nc2nnc(SC/C(O)=C(\C#N)c3nc4ccccc4[nH]3)s2)c(C)c1	-15.5	3.5	.	-7.6	48.8*	0.0	41.1
CC(C)N(c1ccccc1)c1ccc(NC(=O)COC(=O)CCN2C(=O)c3cccc([N+](=O)[O-])c3C2=O)cc1	-35.5	-2.6	14.3	-14.2	58.9*	-2.8	59.7*
CC(=O)N1CC(=O)N2[C@H](C1)[C@H](c1ccc(C#CC(C)C)cc1)[C@@H]2CO	.	.	-3.8	.	.	.	.
C[C@@H]1CN([C@@H](C)CO)C(=O)c2cc(NC(=O)c3ccncc3)ccc2O[C@@H](C)CCCCO[C@H]1CN(C)C(=O)NC1CCCCC1	.	0.1	-7.6	.	.	.	.
